Measurements: PubChem BioAssay AID2315 (National Center for Advancing Translational Sciences (NCATS), 2010)
“And” between values parts separate entries of the source, which are not always exact repeats. Equal entries are not always repeated. In all, about 290,000 compounds went through this assay and about 27,000 (9.3%) were called active. No stated cut-off is given here; in the data, active means inhibition mostly above about 28% (no sharp cut-off); inactive means mostly below about 43%. What follows is part of a selection rich in actives, with near analogues and random picks from the rest.

Assay: A qHTS for Small Molecule Inhibitors of Shiga Toxin; further: 0% is about no effect
Conditions: Vero cells, Shiga toxin protein synthesis inhibition reporter; at 38.7 µM, hits give high values

Question: Which inhibition does the source give for `COc1ccc(C(=O)OCC(=O)Nc2cccc(C(C)=O)c2)cc1OC` here?
Answer: The inhibition was 8.39% (inactive).

Question: With `CC(=O)c1cccc(NC(=O)c2ccncc2)c1` as the compound, how does the inhibition read?
Answer: The inhibition was -0.119% (inactive).

Question: For `O=C(Nc1cccc(CCc2ccccn2)c1)c1ccc(Cl)cc1`, which inhibition is on record?
Answer: The inhibition was 22.8% (inactive).

Question: Which inhibition does the source give for `O=C(Nc1nncs1)c1ccccc1NS(=O)(=O)c1cccs1` here?
Answer: The inhibition was -4.57% (inactive).

Question: With `CS(=O)(=O)N(CC(=O)N1CCN(c2cccc(Cl)c2)CC1)c1ccccc1` as the compound, how does the inhibition read?
Answer: Its inhibition is -4.1% (inactive).

Question: With `O=C(O)c1cc(S(=O)(=O)N(Cc2ccccc2)c2ccccc2)ccc1Cl` as the compound, how does the inhibition read?
Answer: Its inhibition is -7.94% (inactive).

Question: For `O=C(CN1C(=O)COc2ccccc21)Nc1ccc(F)cc1`, which inhibition is on record?
Answer: Its inhibition is 74.4% (active).

Question: For `CC(=O)c1sc(NC(=O)c2cccc3ccccc23)nc1C`, which inhibition is on record?
Answer: The inhibition was 31.4% (inactive).

Question: Which inhibition does the source give for `Cc1cc(C)c2nc(-c3ccco3)cc(C(=O)O)c2c1` here?
Answer: Its inhibition is -7.1% (inactive).

Question: With `COc1ccc([N+](=O)[O-])cc1NC(=O)CCc1ccccc1` as the compound, how does the inhibition read?
Answer: Its inhibition is 17% (inactive).

Question: With `O=C(Nc1ccccc1C(=O)NCC1CCCO1)c1ccccc1F` (stereo not given) as the compound, how does the inhibition read?
Answer: The inhibition was 17.2% (inactive).

Question: With `Cc1ccc(S(=O)(=O)c2ccc(Oc3ccccc3)cc2)cc1` as the compound, how does the inhibition read?
Answer: The inhibition was -11.7% (inactive).

Question: With `CS(=O)(=O)N(CC(=O)N1CCOCC1)c1cccc(Cl)c1Cl` as the compound, how does the inhibition read?
Answer: The inhibition was 1.97% (inactive).

Question: For `COc1ccc(CNc2nc3c(c(=O)[nH]c(=O)n3C)n2Cc2ccccc2)cc1`, which inhibition is on record?
Answer: The inhibition was -4.35% (inactive).

Question: For `Cc1nonc1NC(=O)CSc1nc2ccccc2cc1C#N`, which inhibition is on record?
Answer: Its inhibition is 41.1% (inactive).

Question: With `CCCc1ccc(-c2csc(NC(=O)Cc3cccs3)n2)cc1` as the compound, how does the inhibition read?
Answer: Its inhibition is 13% (inactive).

Question: Which inhibition does the source give for `COc1ccccc1NC(=O)c1ccc2nc(N3C(=O)CCC3=O)sc2c1` here?
Answer: The inhibition was 36% (inactive).

Question: With `Cc1cccc(NC(=O)c2ccc3nsnc3c2)c1C` as the compound, how does the inhibition read?
Answer: The inhibition was 80% (active).

Question: Which inhibition does the source give for `CCc1ccc(/C=N/NC(=O)c2nnn(-c3nonc3N)c2CN2CCc3ccccc32)cc1` here?
Answer: The inhibition was -4.83% (inactive).

Question: Which inhibition does the source give for `CC[C@@H](C)[C@H](NC(=O)CCc1c(C)c2cc3c4c(oc3c(C)c2oc1=O)CCCC4)C(=O)O` here?
Answer: Its inhibition is 22.3% (inactive).

Question: Which inhibition does the source give for `CS(=O)(=O)Nc1cccc(C2=NN(S(=O)(=O)c3ccccc3)C(c3cccs3)C2)c1` (stereo not given) here?
Answer: The inhibition was -11% (inactive).

Question: With `Cc1ccc(NC(=O)CSc2cccc3cccnc23)c(C)c1` as the compound, how does the inhibition read?
Answer: The inhibition was 21.1% (inactive).

Question: For `COC(=O)c1ccc(/C=C2/C(=O)Oc3ccccc32)cc1`, which inhibition is on record?
Answer: The inhibition was -14% (inactive).

Question: With `C#CCNc1ccc(C(=O)OCC)cc1` as the compound, how does the inhibition read?
Answer: Its inhibition is 58.3% (active).

Question: Which inhibition does the source give for `CCC(C)(C)n1nnnc1C(c1ccc(OC)c(OC)c1)N1CCN(C(=O)c2ccco2)CC1` (stereo not given) here?
Answer: The inhibition was -11.9% (inactive).

Question: For `COc1ccc(NC(=O)C2COc3ccccc3O2)cc1` (stereo not given), which inhibition is on record?
Answer: Its inhibition is 70.7% (active).

Question: For `O=C(CCc1c[nH]c2ccccc12)NCCOc1ccccc1`, which inhibition is on record?
Answer: Its inhibition is 44.8% (inactive).

Question: With `CCCc1c(C(=O)O)cnn1-c1ccc(Cl)cc1` as the compound, how does the inhibition read?
Answer: Its inhibition is 9.39% (inactive).

Question: Which inhibition does the source give for `COc1ccc(CNC(=O)C2CCN(C(=O)c3ccco3)CC2)cc1` here?
Answer: The inhibition was -12.4% (inactive).

Question: For `CCC1(CC)NC(=O)N(CC(=O)OCC(=O)NC(=O)c2ccccc2)C1=O`, which inhibition is on record?
Answer: The inhibition was 19.1% (inactive).

Question: With `CC1CCCCN1C(=O)Cn1c(=O)oc2cc(S(=O)(=O)N3CCCCC3)ccc21` (stereo not given) as the compound, how does the inhibition read?
Answer: Its inhibition is 12.7% (inactive).

Question: Which inhibition does the source give for `CCC1Sc2ccc(S(=O)(=O)CCC(=O)NCc3cccs3)cc2NC1=O` (stereo not given) here?
Answer: The inhibition was -5.71% (inactive).

Question: With `CCOc1ccc(S(=O)(=O)N2CCN=C2Cc2ccccc2)cc1C` as the compound, how does the inhibition read?
Answer: The inhibition was -2.53% (inactive).

Question: For `CC(C)c1ccc(C(=O)NCCCc2ccccc2)cc1`, which inhibition is on record?
Answer: The inhibition was 60.6% (active).

Question: Which inhibition does the source give for `COc1ccccc1N1CCN(C(=O)CSc2nnc(-c3ccoc3C)o2)CC1` here?
Answer: The inhibition was 31.6% (inactive).

Question: Which inhibition does the source give for `Cc1cc(=O)n2nc(N3CCCC(C(=O)NCc4ccc(Cl)cc4)C3)sc2n1` (stereo not given) here?
Answer: Its inhibition is -10.3% (inactive).

Question: For `FC(F)(F)Oc1ccc(-c2cn3cccnc3n2)cc1`, which inhibition is on record?
Answer: Its inhibition is 54.1% (active).

Question: For `COc1ccc(C(=O)CSc2nnnn2C)c(OC)c1`, which inhibition is on record?
Answer: Its inhibition is 32.4% (inactive).

Question: With `CCC(C)(C)NC(=O)CN(C(=O)C(=O)Nc1ccc2c(c1)OCCO2)C(C)(C)CC` as the compound, how does the inhibition read?
Answer: Its inhibition is 15.3% (inactive).

Question: For `Cc1nnc(SCC(=O)Nc2cccc(N)c2)n1-c1ccccc1`, which inhibition is on record?
Answer: Its inhibition is 4.15% (inactive).

Question: Which inhibition does the source give for `CC1CCC(NC(=O)C2c3ccccc3C(=O)N2Cc2ccc3c(c2)OCO3)CC1` (stereo not given) here?
Answer: The inhibition was 15.2% (inactive).

Question: With `O=C(N/N=C/c1ccc(Cl)c(Cl)c1)c1ccc2nc[nH]c2c1` as the compound, how does the inhibition read?
Answer: The inhibition was 23.8% (inactive).

Question: Which inhibition does the source give for `O=C(Nc1cc(-c2nc3ncccc3o2)ccc1Cl)c1ccco1` here?
Answer: Its inhibition is -5.97% (inactive).

Question: Which inhibition does the source give for `CCOc1ccccc1NC(=S)NC(=O)CCc1ccccc1` here?
Answer: The inhibition was -2.78% (inactive).

Question: For `Cn1cc(C(=O)NCc2ccccc2F)cn1`, which inhibition is on record?
Answer: Its inhibition is 14.6% (inactive).

Question: With `COc1cccc(C2Nc3cccc4cccc(c34)N2)c1` as the compound, how does the inhibition read?
Answer: Its inhibition is -2.47% (inactive).

Question: Which inhibition does the source give for `O=C(O)Cc1csc(-c2cccc(Oc3ccccc3)c2)n1` here?
Answer: Its inhibition is -2.34% (inactive) and 18.5% (inactive).

Question: With `C[C@H](NC(=O)C1CCN(S(=O)(=O)c2ccccc2)CC1)C(=O)NCc1ccccc1` as the compound, how does the inhibition read?
Answer: Its inhibition is -3.31% (inactive).

Question: Which inhibition does the source give for `Cc1ccc2cc(/C=N/Nc3ccc(C(=O)O)cc3)c(Cl)nc2c1` here?
Answer: Its inhibition is 51.3% (active).

Question: With `O=C(Oc1ccc(-c2nc(-c3ccccn3)no2)cc1)c1ccccc1` as the compound, how does the inhibition read?
Answer: The inhibition was 33% (active).

Question: For `Cc1ccc(CNC(=O)CCS(=O)(=O)c2ccc3c(c2)CC(C)N3C(=O)C2CC2)o1` (stereo not given), which inhibition is on record?
Answer: The inhibition was 32.1% (inactive).

Question: For `Cc1ccc(C(=O)NC(=S)NCCN2CCOCC2)cc1`, which inhibition is on record?
Answer: The inhibition was 57.3% (active).

Question: For `O=C(N/N=C/c1cc(Cl)cc([N+](=O)[O-])c1O)C(O)(c1ccccc1)c1ccccc1`, which inhibition is on record?
Answer: The inhibition was -2.27% (inactive).

Question: For `CC(C)CC(=O)N1CCN(Cc2ccccc2Br)CC1`, which inhibition is on record?
Answer: The inhibition was 15.6% (inactive).

Question: For `O=C(Nc1ccc(Br)cc1F)C1CC(=O)N(C2CCCCC2)C1` (stereo not given), which inhibition is on record?
Answer: Its inhibition is 0.452% (inactive).

Question: For `CCOc1cccc2c1OC1(CCCCC1)N1N=C(c3cccnc3)CC21` (stereo not given), which inhibition is on record?
Answer: Its inhibition is 42.4% (active).

Question: With `COCc1c(C(=O)N/N=C/C2CC=CCC2)nnn1-c1nonc1N` (stereo not given) as the compound, how does the inhibition read?
Answer: Its inhibition is -2.4% (inactive).

Question: Which inhibition does the source give for `Cc1cc(C(F)F)nn1CC(=O)NC1CCCCCC1` here?
Answer: The inhibition was -2.84% (inactive).

Question: With `Cc1nnc(NC(=O)CCCOc2ccccc2)s1` as the compound, how does the inhibition read?
Answer: Its inhibition is -8.1% (inactive).

Question: For `Cc1cc(S(=O)(=O)NCC(C)C)ccc1OCC(=O)NC1CC1`, which inhibition is on record?
Answer: Its inhibition is -1.92% (inactive).

Question: Which inhibition does the source give for `CC1C(=O)N(Cc2ccccc2)c2ccccc2N1C(=O)c1ccccc1` (stereo not given) here?
Answer: Its inhibition is 2.9% (inactive).

Question: For `CCCc1nnc(NC(=O)CCC(=O)N2CCN(S(=O)(=O)c3ccc(OC)cc3)CC2)s1`, which inhibition is on record?
Answer: The inhibition was 4.3% (inactive).

Question: With `COC(=O)c1ccc(N2CCOCC2)c(NC(=O)c2ccc3c(c2)OCCO3)c1` as the compound, how does the inhibition read?
Answer: Its inhibition is 17.9% (inactive).

Question: With `CC(=O)Nc1ccc(S(=O)(=O)N2CCN(C3CCCCCCC3)CC2)cc1` as the compound, how does the inhibition read?
Answer: Its inhibition is -14.3% (inactive).

Question: For `Cc1ccc(NC(=O)C(=O)NCc2ccco2)c(C)c1`, which inhibition is on record?
Answer: The inhibition was 109% (active).
